Reference: the supplement of paper PMC11001985

The molecules below were run against ACLY (lysine site: K991) (UniProt P53396) (assay: lysine labeling ratio R10:1 (500 µM / 50 µM probe), SILAC-ABPP in living cells; higher = lower intrinsic lysine reactivity toward the probe, active = 2 or less). Conditions: HeLa; probe concentrations 500 vs 50 µM.
Description: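 Living HeLa cells (SILAC light/heavy) in PBS at room temperature were labeled with 50 µM versus 500 µM of the lysine-reactive, reductant-cleavable probe OPA-S-S-alkyne (SILAC labeling time not stated). Probe-modified peptides were CuAAC-biotinylated, captured on neutravidin and eluted with DTT/IAA, then quantified by LC-MS/MS. R = median peptide ratio per lysine (500/50 µM), combined over 3 forward and 3 reverse SILAC replicates. Ratios are capped at 20; R < 2 = hyper-reactive.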

Sequence of ACLY (lysine site: K991) (P53396 whole entry): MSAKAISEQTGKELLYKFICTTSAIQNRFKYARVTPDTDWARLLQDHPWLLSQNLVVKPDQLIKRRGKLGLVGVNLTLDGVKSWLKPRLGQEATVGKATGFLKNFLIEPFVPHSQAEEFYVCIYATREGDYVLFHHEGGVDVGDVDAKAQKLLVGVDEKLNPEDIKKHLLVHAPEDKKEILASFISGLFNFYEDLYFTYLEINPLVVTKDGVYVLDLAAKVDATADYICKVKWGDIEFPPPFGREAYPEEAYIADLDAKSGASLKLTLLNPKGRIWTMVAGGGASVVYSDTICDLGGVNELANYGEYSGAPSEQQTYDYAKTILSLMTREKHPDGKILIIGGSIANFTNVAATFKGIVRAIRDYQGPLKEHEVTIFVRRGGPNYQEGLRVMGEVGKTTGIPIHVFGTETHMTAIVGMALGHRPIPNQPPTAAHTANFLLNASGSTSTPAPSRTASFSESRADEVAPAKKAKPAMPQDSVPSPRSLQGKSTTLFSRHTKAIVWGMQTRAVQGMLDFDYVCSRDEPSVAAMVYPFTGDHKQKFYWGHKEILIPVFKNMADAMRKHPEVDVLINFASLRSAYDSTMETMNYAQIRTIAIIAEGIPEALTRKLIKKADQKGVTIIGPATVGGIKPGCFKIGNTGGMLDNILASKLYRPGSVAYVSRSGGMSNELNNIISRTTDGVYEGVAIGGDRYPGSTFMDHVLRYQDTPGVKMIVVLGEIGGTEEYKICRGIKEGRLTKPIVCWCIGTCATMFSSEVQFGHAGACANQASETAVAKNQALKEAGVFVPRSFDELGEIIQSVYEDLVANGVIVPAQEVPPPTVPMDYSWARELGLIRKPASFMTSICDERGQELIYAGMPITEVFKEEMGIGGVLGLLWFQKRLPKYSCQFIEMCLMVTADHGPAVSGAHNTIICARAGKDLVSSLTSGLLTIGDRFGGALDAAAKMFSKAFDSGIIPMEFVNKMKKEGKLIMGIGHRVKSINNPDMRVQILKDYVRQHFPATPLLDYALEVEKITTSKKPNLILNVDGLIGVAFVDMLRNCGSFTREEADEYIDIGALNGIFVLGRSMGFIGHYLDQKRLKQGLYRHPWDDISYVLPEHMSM

Compound	lysine labeling ratio R10:1
C#CCNC(=O)CCSSCCC(=O)NCCc1ccc(C=O)c(C=O)c1	2.27 (inactive)
